From PubChem BioAssay AID651558 (National Center for Advancing Translational Sciences (NCATS), 2012)
Hit rate of the full screen: of about 1,200 compounds, about 480 (40%) were called active. Not shown: some 29% with an inconclusive outcome. This is one part of the list. A number with no mark means an inactive call. Calls follow the shape of the dose curve; as a rule, active = well fitted inhibition curve with a large enough effect; inconclusive = small, poorly fitted or top-dose-only effect; inactive = no such curve, though single readings can be large or run the other way.

Assay: qHTS Assay to Find Inhibitors of Chronic Active B-Cell Receptor Signaling: Hit Validation in Primary Screen; also: nearly all actives have a fitted effect of over 75% in size
Conditions: ABC-DLBCL IkB-luc/CBR ratio luminescence, 4 h; series mostly up to 46.1 µM; activity change, negative = inhibition: at the top concentration
In short: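 Concentration series (3 nM to 46 uM) tested on TMD8 cells induced with doxycycline for 4 h. Filter-corrected green (IkBa fusion) over red (unfused) luciferase signal; Data were normalised to 10 uM MG-132 and untreated cell wells.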
% is scaled to controls: 0 for no effect and ±100 for the full control effect; potency is read from the fitted curve at half-maximal effect.

Compound	activity change, negative = inhibition [%]	Potency
COc1cc(OC)cc(C(=O)N/N=C(\C)CC(=O)Nc2ccccn2)c1	-11.8	–
N#Cc1ccccc1NC(=O)c1cccc(COc2ccc(Cl)cc2Cl)c1	60.3	–
COc1ccc(C(=O)NN(C)c2nc(C(F)(F)F)nc3ccccc23)cc1	–	0.291 µM (active)
N#CC1=C(N)OC2=C(CCc3ccccc32)C1c1ccccc1 (configuration not stated)	–	2.59 µM (active)
NCCNC(=O)Cc1cccc(NC(=O)Cc2ccc(Nc3ncnc4c3ncn4[C@@H]3O[C@H](CO)[C@@H](O)[C@H]3O)cc2)c1	–	1.46 µM (active)
COc1ccc(COC(=O)c2cc([N+](=O)[O-])ccc2N2CCOCC2)cc1F	–	0.092 µM (active)
CCOc1cc(/C=N/O)ccc1OCc1ccccc1F	-15.1	–
O=C(N1CCN(c2ccccn2)CC1)N1c2ccccc2Sc2ccccc21	–	7.31 µM (active)
CCN(c1cccc(C)c1)S(=O)(=O)c1ccc(-c2cc(C)no2)s1	–	16.4 µM (active)
COC1=CC(=O)CC(C)C12Oc1c(Cl)c(OC)cc(OC)c1C2=O (configuration not stated)	-15.9	–
COc1ccc(/C=C/C(=O)c2cc(F)ccc2OC(=O)c2ccccc2OC)cc1OC	–	1.3 µM (active)
COC(=O)c1ccc(C)c(NS(=O)(=O)c2ccc3c(c2)OCCO3)c1	–	9.2 µM (active)
COc1cc(/C=C/c2ccc3cccc(O)c3n2)c(Br)cc1O	–	18.4 µM (active)
CCOC(=O)c1[nH]c(C)c(C(=O)c2cc(F)ccc2F)c1C	–	11.6 µM (active)
Cc1ccc(NC(=O)C(=O)NCC2CCCN2S(=O)(=O)c2cccs2)cc1C (configuration not stated)	-23.6	–
CCCCn1c(-c2csc(C(C)C)c2)n[nH]c1=S	-7.52	–
CCOC(=O)c1c(C=O)c2sc(C)cc2n1C	42.4	–
COc1cc(SSc2cc(OC)cc([N+](=O)[O-])c2N)c(N)c([N+](=O)[O-])c1	-1.91	–
CC(C)COc1ccc(C(=O)Nc2cc(S(=O)(=O)N3CCOCC3)ccc2N2CCCC2)cc1	-6.48	–
CC1=C(C(=O)Nc2ccc(CC(=O)NCc3ccc(OC(C)C)cc3)cc2)SCCO1	–	1.3 µM (active)
Cc1ccc(C(=O)Nc2ncc(Cc3ccc(SC(F)F)cc3)s2)cc1	–	1.3 µM (active)

Compound	activity change, negative = inhibition [%]	Potency
CCCCNC(=S)NNC(=O)CCn1nc(C)c(Br)c1C	-4.91	–
CCN(CC)c1ccc2cc(-c3nc4ccccc4n3C)c(=O)oc2c1	–	0.58 µM (active)
CCOc1ccccc1NC(=O)Cn1nnc(C(=O)NCc2cccs2)c1N	–	2.59 µM (active)
O=C(/C=C/c1cccc(Cl)c1)c1nc2ccccc2[nH]1	–	20.6 µM (active)
COc1ccc(C2CC(c3ccc(OC)c(OC)c3)=NN2C(=O)c2ccccc2)cc1 (configuration not stated)	–	6.51 µM (active)
O=C(COc1ccc(C(=O)c2ccccc2)cc1)NCc1ccc(F)cc1	–	4.61 µM (active)
COc1cc2c(c(OC)c1OC)-c1ccc(OC)c(=O)cc1[C@@H](N(C)CC#CCO)CC2	–	0.259 µM (active)
COc1ccc(/C=C(\C#N)c2c[nH]c3ccccc23)cc1	–	14.6 µM (active)
N#Cc1cccc2c1-c1ccccc1/C2=N/NC(N)=S	126	–
CCOc1ccc2c(c1)OC(c1ccc(OC)cc1)(C(F)(F)F)NC2=O (configuration not stated)	–	11.6 µM (active)
CCN(CC(=O)Nc1cc(Cl)ccc1C)C(=O)C1CC1	-9.23	–
O=C(c1ccc(Br)cc1)c1cc([N+](=O)[O-])ccc1N1CCCCC1	–	2.31 µM (active)
O=C(CN1CCCc2ccccc21)N/N=C/c1ccccc1O	-0.214	–
CCOC(=O)c1ccc(NC(=S)NNC(C)(C)C)cc1	-6.72	–
O=C(Nc1ccc([N+](=O)[O-])cc1)Nc1ccon1	–	8.2 µM (active)
COc1ccccc1C1C2=C(COC2=O)Nc2cc3c(cc21)OCO3 (configuration not stated)	–	1.3 µM (active)
O=C1CC(c2ccccc2)Cc2nc3ncnn3cc21 (configuration not stated)	-0.669	–
CCN(CC)S(=O)(=O)c1ccc(N/N=C(\C)c2ccc(OC)cc2O)nc1	-5.21	–
C=CCOc1c(OC)cc(/C=N/Nc2cccc(C(=O)O)c2)c(Br)c1Br	–	2.91 µM (active)
COc1cc(/C=C/c2ccc3cccc(O)c3n2)cc(OC)c1OC	–	18.4 µM (active)
CCOC(=O)c1ccccc1NC(=O)Cn1c(-c2nonc2N)nc2ccccc21	–	2.31 µM (active)

Compound	activity change, negative = inhibition [%]	Potency
CCOC(=O)c1ccc(NC(=O)Nc2ccon2)cc1	–	2.31 µM (active)
Nc1ncnc2c1ncn2[C@@H]1O[C@H](CNCc2cccc(C#Cc3ccccc3)c2)[C@@H](O)[C@H]1O	-20.2	–
Cc1ccc(NC(=O)/C=C/c2ccco2)nc1	–	1.16 µM (active)
O=C(N/N=C/c1ccc(O)cc1)c1[nH]c2ccc(Br)cc2c1-c1ccccc1	–	1.3 µM (active)
C/C(=N\NC(=O)C(C)n1nc(C)c([N+](=O)[O-])c1C)c1ccccc1O (configuration not stated)	-4.79	–
COc1ccc(/C=C2\CCc3ccccc3C2=O)cc1O	–	13 µM (active)
CCOc1ccccc1N1CSC2=C(C#N)C(c3c(OC)ccc4ccccc34)CC(=O)N2C1 (configuration not stated)	-10.4	–
CCn1c(=O)c([N+](=O)[O-])c(Cl)c2ccccc21	–	6.51 µM (active)
O=C1N/C(=N/N=C/c2ccccc2O)SC1Cc1ccc(F)cc1 (configuration not stated)	–	9.2 µM (active)
CC1=Nc2cc(C(=O)NC3CCCCC3)ccc2Sc2ccc(Cl)cc21	–	2.31 µM (active)
N#Cc1ccc(-c2cccs2)nc1SCc1cccnc1	–	16.4 µM (active)
CCC1CCCCN1C(=S)NC(=O)c1cccs1 (configuration not stated)	-5.2	–
CC1=C/C(=N\NC(=S)NCc2ccccc2)CC1	-7.8	–
O=c1[nH]c(-c2ccccn2)nc2sc(-c3ccccc3)cc12	–	2.31 µM (active)
Cc1ccc(N2C(=O)c3cccc4c(N)ccc(c34)C2=O)c2cccnc12	–	0.461 µM (active)
Cc1nn(CCC(=O)NNC(=S)NCC(C)C)c(C)c1Br	-4.7	–
CCONC(=O)Nc1ccccc1[N+](=O)[O-]	-13.6	–
COC(=O)CCC(=O)NC(=S)Nc1sc(C)c(C)c1C(N)=O	–	4.61 µM (active)
COc1cc(OC)cc(C(=O)NCC(=O)Nc2ccc(-c3ccccc3)cc2)c1	–	20.6 µM (active)
CNc1nc(N)c([N+](=O)[O-])c(NCc2ccccc2)n1	58.3	–
